By inhibition is commonly meant the change of the read-out against control, counted positive when it falls.

In all, about 86,000 compounds went through this assay and about 1,400 (1.6%) were called active. Only a selection was taken, and actives are over-represented in it overall. A number with no mark means an inactive call. No stated cut-off is given here; in the data, active means inhibition above about 50%; inactive means the rest.

The target in the test is Estrogen receptor (Homo sapiens) (UniProt P03372). The experiment in a line: ERα–SRC-1 coactivator interaction inhibitors, primary screen, biochemical, TR-FRET, ERα LBD, estradiol-bound (AID 629).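 Further: 0% = receptor plus peptide control and 100% = peptide only without receptor.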 The note with it: TR-FRET ER-alpha LBD / SRC-1 peptide, at 25.6 µM, active compounds read high.
Estrogen receptor (Homo sapiens), sequence (P03372 whole entry, looked up, the tested form may be a part): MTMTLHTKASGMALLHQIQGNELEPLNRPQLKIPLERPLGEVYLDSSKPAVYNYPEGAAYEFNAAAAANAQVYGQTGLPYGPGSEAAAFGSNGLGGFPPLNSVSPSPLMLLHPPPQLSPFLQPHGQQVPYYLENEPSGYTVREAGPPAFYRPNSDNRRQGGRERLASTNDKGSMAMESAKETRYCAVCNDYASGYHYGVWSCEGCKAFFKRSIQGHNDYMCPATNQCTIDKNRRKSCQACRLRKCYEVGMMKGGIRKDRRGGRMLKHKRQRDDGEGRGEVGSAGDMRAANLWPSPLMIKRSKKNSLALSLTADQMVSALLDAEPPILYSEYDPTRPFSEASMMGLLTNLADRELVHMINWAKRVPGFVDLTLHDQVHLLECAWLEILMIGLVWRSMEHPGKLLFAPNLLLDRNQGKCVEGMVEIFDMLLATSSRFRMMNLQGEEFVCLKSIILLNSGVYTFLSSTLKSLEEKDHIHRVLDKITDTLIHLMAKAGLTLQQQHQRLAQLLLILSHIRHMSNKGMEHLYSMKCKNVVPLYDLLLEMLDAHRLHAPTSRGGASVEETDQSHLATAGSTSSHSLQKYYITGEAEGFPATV
For `CCN(CC)CC(=O)c1c[nH]c2ccc(OC)cc12`, the inhibition is -8.61%.
For `CCOC(=O)/C=c1\s/c(=C\c2ccccc2OC)c(=O)n1CC(=O)N1CCOCC1`, the inhibition was -4.48%.
With `COc1ccc(-c2nnc(SCc3cccnc3)o2)cc1` the figure was -6.1%; with `CC1Cc2ccccc2N1C(=O)CSc1nc2ccccc2o1` (centres undefined), -8.05%.
With `CCOc1cc(NC(=O)c2ccco2)c(OCC)cc1NC(=O)COc1ccccc1` the figure was 77.7% [fluorescence artefact?] (active).
With `O=C(Nc1ccc2c(c1)OCCO2)c1ccncc1`, the inhibition is -22.6%.
Take `COc1ccc(OC)c(NC(=O)c2cnn(-c3ccccc3Cl)c2NC(=O)c2ccco2)c1`: the inhibition is -3.16%.
Take `CCCC(C)n1[nH]c(=O)c2c(C)cc(C)nc21` (centres undefined): the inhibition is -5.08%.
With `COc1cc2c(cc1NC(=O)CN1CCN(S(=O)(=O)c3ccc(F)cc3)CC1)oc1ccccc12`, the inhibition was 14.2%.
`COc1ccc(Cc2nnc(NC(=O)Cc3cccs3)s2)cc1`: the inhibition is 97.3% [fluorescence artefact?] (active).
On to `Cc1ccc(CN(C(=O)c2sc3ccccc3c2Cl)C2CCS(=O)(=O)C2)cc1` (centres undefined), for which the inhibition is 6.88%.
Turning to `CC1(C)CCc2nc(SCc3ccccc3)c(C#N)cc2C1`, the inhibition is -2.01%.
Consider `O=C(CSc1nc2cccnc2n1Cc1ccccc1)N1CCc2ccccc21`, for which the inhibition is 34.4%.
Take `CCCc1noc2c1/C(=N\O)CCC2`: the inhibition was -11.6%.
For the molecule `O=C(c1cc2c(s1)CCC2)N1CCN(c2ccccc2)CC1`, the inhibition was 67.9% [fluorescence artefact?] (active).
Regarding `Cc1ccc(-c2noc(CSc3nnnn3-c3ccccc3)n2)cc1`, the inhibition was -3.97%.
With `CCOC(=O)N1CCN(C(=O)CSc2ccc(Cl)cc2)CC1` the figure was -2.04%.
`O=C(NCc1ccccc1)[C@@H]1CSC2c3ccccc3C(=O)N21` (some centres undefined): the inhibition was 6.25%.
Take `O=C(c1cccc(F)c1)N1CCC(O)(c2cccnc2)CC1`: the inhibition was 1.95%.
Regarding `O=C(N/N=C\c1cccc(Br)c1)c1ccccc1-n1cccc1`, the inhibition is -1.04%.
For the molecule `Cc1cc(C)c(NC(=O)CN2CCOCCOCCOCCOCC2)c(C)c1`, the inhibition was 3.92%.
In the case of `N#CCSc1nc2ccccc2c(=O)n1-c1ccccc1`, the inhibition was 1.7%.
With `CCOC(=O)N1CCN(C(=O)c2nn(-c3ccc(C)cc3)c(=O)c3c2c2ccccc2n3C)CC1` the figure was 58.7% [fluorescence artefact?] (active); with `Cc1cc(NC(=O)CSc2nc(C(C)C)nc3sc4c(c23)CCC(C)C4)no1` (centres undefined), -14.6%; with `COC(=O)c1cc(OC)ccc1-c1ccc(OC)cc1`, -2.99%.
`CCn1c(=N)c(C(=O)NCCCOC)cc2c(=O)n3cccc(C)c3nc21`: the inhibition was -7.26%.
For the molecule `C=C(C)CNC(=S)/N=c1\scc(C)n1CC`, the inhibition was 64.7% [fluorescence artefact?] (active).
For `O=C(NCc1ccco1)c1cnn2c(C(F)(F)F)cc(-c3ccco3)nc12`, the inhibition was 6.58%.
On to `Cc1ccccc1NC(=O)c1ccccc1`, for which the inhibition is -4.17%.
In the case of `COC(=O)/C(NC(C)=O)=C(\C)c1ccc(Cl)cc1`, the inhibition was -8.11%.
In the case of `CCN1C(=O)/C(=C2/Sc3ccc(OC)cc3N2C)SC1=Nc1ccc(C)cc1`, the inhibition was 18.8%.
With `Cc1ccc(NC(=O)CSCC(=O)N2CCOCC2)cc1` the figure was -2.74%; with `O=C(Cc1cccc2ccccc12)Nc1ccc2oc(-c3ccccc3)nc2c1`, -1.24%.
Take `O=C1/C(=C/c2cccs2)CCc2ccccc21`: the inhibition is 5.05%.
As to `CCOC(=O)c1c(NC(=O)c2ccc(Br)o2)sc2c1CCCC2`, the inhibition is 7.77%.
`COc1ccc(OC)c(-n2nnnc2SCC(=O)Nc2cc(C)ccc2OC)c1`: the inhibition was 4.13%.
Regarding `Cn1c(=NC(=O)C2CC2)sc2cc(F)cc(F)c21`, the inhibition is -0.62%.
For `C=CCc1ccc(OCCOc2cccc(/C=N/n3cnnc3)c2)c(OC)c1`, the inhibition is -8.6%.
As for `COc1ccc2[nH]c(=O)c(-c3noc(-c4ccc(F)cc4)n3)cc2c1`, the inhibition is 72.5% [fluorescence artefact?] (active).
As to `Cc1cc(C)c2c(n1)nn1c(-n3ccnc3)cc(C)nc21`, the inhibition was 4.13%.
To `O=C(Nc1ccc2oc(-c3ccc4ccccc4c3)nc2c1)c1cccs1` belongs 55% (active); to `COc1nc(NC2CCCCC2)nc(N2CCCCCC2)n1`, 6.7%.
With `COc1ccc(-c2nn3c(-c4ccccc4)nnc3s2)cc1OC` the figure was 3.83%; with `Cc1ccc(-n2c(SCC(=O)Nc3ccc4c(c3)OCO4)nnc2-c2ccoc2C)cc1`, -0.65%.
On to `O=C(c1ccc2c(c1)OCO2)N1CCOCC1`, for which the inhibition was -17.2%.
As for `COc1cc(-c2nc(-c3ccncc3)no2)cc(OC)c1OC`, the inhibition was -8.51%.
As to `O=C(NCc1ccco1)c1cc(-c2cccnc2)nc2ccc(Cl)cc12`, the inhibition is 10.8%.
As to `COc1cccc(NC(=O)CN2CCN(c3nc(-c4cccc(OC)c4)cs3)CC2)c1`, the inhibition was -8.12%.
Regarding `COc1ccc(CC(=O)Nc2ccc(-c3nnc(-c4ccccc4)o3)cc2)cc1`, the inhibition was 40.1%.
To `C=CCO/N=C(\C)c1c(O)c(C)c(-c2ccccc2)n(-c2ccccc2)c1=O` belongs 2.56%; to `CCCCOc1ccc(C(=O)NCc2ccncc2)cc1`, 1.95%; to `FC(F)(F)c1nnc2sc(-c3ccco3)nn12`, 2.64%.
Regarding `O=C(Nc1ccc2nc3n(c(=O)c2c1)CCCCC3)c1ccccc1Cl`, the inhibition was 1.87%.
Take `O=c1/c(=C/c2ccc(CNS(=O)(=O)c3ccccc3)o2)sc2n1CCN=2`: the inhibition was 51.2% [fluorescence artefact?] (active).
To `O=C(CCC(=O)c1cccs1)NCc1ccccc1` belongs 3.23%; to `Cc1cnc(C(=O)OCC(=O)Nc2ccc(Cl)cc2Cl)cn1`, -9.26%; to `CC(=O)c1cccc(NC(=O)Nc2ccc(C)cc2)c1`, 4.59%.
Regarding `COc1ccc(-n2c(SCC(=O)Nc3ccc4c(c3)OCO4)nnc2C(C)N2CCCCC2)cc1` (centres undefined), the inhibition was 55.2% (active).
Consider `Cc1ccc(/C=N/NC(=O)C2=NNC(c3ccccc3)(c3ccccc3)C2)c(O)c1`, for which the inhibition was 21.9%.
As for `Cc1ccc(NC(=S)NC(NC(=O)Cc2cccc3ccccc23)C(Cl)(Cl)Cl)cc1` (centres undefined), the inhibition was 57% [fluorescence artefact?] (active).
Take `CCCc1ccc(-c2csc(NC(=O)Cc3cccs3)n2)cc1`: the inhibition was 7.36%.
Consider `CCOc1cc(C(=O)Nc2c(C)ccc3nsnc23)cc(OCC)c1OCC`, for which the inhibition was 8.18%.
For `O=C(CN1C(=O)CC(c2ccccc2)=Nc2ccccc21)NC1CCCCC1`, the inhibition was -6.54%.
To `Cc1ccc2[nH]c(=O)c(-c3nc4c(C)cccn4c3NCc3ccco3)cc2c1` belongs 92.7% [fluorescence artefact?] (active).
For the molecule `Cc1cc(=O)oc2cc(OCC3CC(c4ccccc4Cl)=NO3)ccc12` (centres undefined), the inhibition was 3.5%.
With `Cc1nc2sc(C(c3ccco3)N3CCOCC3)c(O)n2n1` (centres undefined) the figure was -24%.
As to `CCC(C)n1[nH]c(=O)c2c(C)cc(C)nc21` (centres undefined), the inhibition is -1.94%.
With `CCOC(=O)C1=C(CSc2nnnn2C)N(C)C(=O)NC1c1ccccc1` (centres undefined), the inhibition was -4.78%.
In the case of `CCNCc1cc2cc(C)ccc2[nH]c1=O`, the inhibition is 5.96%.
As for `Cc1nc(-c2ccc(NC(=O)c3cccs3)cc2)cs1`, the inhibition is -16.8%.
Consider `Cc1cc(C)c2c(n1)nn1c(N3CCN(c4cccc(Cl)c4)CC3)cc(C)nc21`, for which the inhibition is 73.8% (active).
`CCOC(=O)c1ccc2c(c1)nc(SCC(=O)NC(C)C)n2CC`: the inhibition is 26.4%.
With `Cc1cc2c(c(=O)n1Cc1ccco1)C(c1ccccc1)C(C#N)=C(N)O2` (centres undefined) the figure was -11.1%.
As for `CCOC(=O)/C(C#N)=C\c1c(C)cc(C)c(COC(C)=O)c1C`, the inhibition is -6.55%.
Take `COc1ccc(-n2nnnc2SCC(=O)Nc2ccccc2)cc1`: the inhibition is -12.4%.
On to `CC(=O)C1=C(C)NC(=O)NC1c1cc(Br)ccc1OCC#N` (centres undefined), for which the inhibition is -10.9%.
As for `Cc1nc(NC(=O)C2CCCCC2)sc1C`, the inhibition is 0.45%.
Regarding `Cc1ccc(OCC(=O)Nc2ccc(-c3nnc(-c4ccco4)o3)cc2)cc1`, the inhibition is 63.7% [fluorescence artefact?] (active).
Take `CCS(=O)(=O)c1ccc2oc(SCC(=O)N3c4ccccc4CC3C)nc2c1` (centres undefined): the inhibition is 14%.
In the case of `COc1ccc(CC(=O)Nc2ccc(-c3nnc(-c4ccc(C)cc4)o3)cc2)cc1`, the inhibition was 8.24%.
For the molecule `Cc1ccc(S(=O)(=O)Oc2ccc(/C=N/NC(=O)c3c(Cl)cnn3C)cc2)cc1`, the inhibition is -7.62%.
For the molecule `COc1cc(OC)c(C(=O)Nc2ccc(N(C)C)cc2)cc1OC`, the inhibition was 63.9% [fluorescence artefact?] (active).
Take `CCCCCCc1cc2cc(-c3nnc(-c4ccccc4)o3)c(=O)oc2cc1O`: the inhibition was 53.5% (active).
On to `COc1ccc(S(=O)(=O)N/N=C\c2ccc(OC)c(COc3ccc(C)cc3[N+](=O)[O-])c2)cc1`, for which the inhibition was 17.7%.
As to `Cc1ccc(Cn2c(C)nc3c(c2=O)c2nc4ccccc4nc2n3Cc2ccco2)cc1`, the inhibition was 45.1%.
As to `Oc1c(CN2CCN(c3ccc(F)cc3)CC2)cc(Cl)c2cccnc12`, the inhibition was -0.01%.
`O=S(=O)(NCC1OCCc2ccccc21)c1ccccc1` (centres undefined): the inhibition was -3.46%.
In the case of `COc1ccc(CN2CCn3ncc(C(=O)Nc4ccc(Cl)cc4Cl)c3C2=O)cc1`, the inhibition was 54.9% [fluorescence artefact?] (active).
For `COc1ccc(-n2c(SCC(=O)Nc3sc4c(c3C#N)CCCC4)nnc2-c2ccc(O)cc2)cc1`, the inhibition was 78.5% [fluorescence artefact?] (active).

The values above are taken from PubChem BioAssay AID629 (Emory University Molecular Libraries Screening Center, 2007).
